Test results from PubChem BioAssay (NCI).
About 79,000 compounds went through this panel and 15% of them were active in at least one assay; those are over-represented in the sample as a whole. Rule as the data show it: active = growth inhibition above about 70%; inactive = the rest. Where a SMILES comes first, the peptide text is derived from it. [ ]: non-standard residue; d: D form. Ac5c = NC1(C(=O)O)CCCC1

Key:
[1] = NCI Yeast Anticancer Drug Screen. Data for the rad50 strain (AID 155);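 also: 0% = growth of vehicle-only cultures of the same strain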; settings: S. cerevisiae rad50 strain growth inhibition; at 50.0 µM; active compounds read high
Outline: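 Cells are treated with compound, grown, and their growth is then scored against vehicle-only cultures of the same repair-deficient yeast strain.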

[2] = NCI Yeast Anticancer Drug Screen. Data for the mec2-1 strain (AID 157); settings: S. cerevisiae mec2-1 strain, at 50.0 µM, active compounds read high
Outline: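 Vehicle-treated cultures served as reference for growth inhibition of compound-exposed mec2-1 yeast.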

[3] = NCI Yeast Anticancer Drug Screen. Data for the sgs1 mgt1 strain (AID 161);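 also: 0% = growth of cultures given vehicle only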; settings: S. cerevisiae sgs1 mgt1 strain, at 50.0 µM, active compounds read high
Outline: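 Genetically altered yeast, compound exposure, growth inhibition relative to vehicle.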

[4] = NCI Yeast Anticancer Drug Screen. Data for the cln2 rad14 strain (AID 165);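 also: 0% = growth equal to vehicle treated cultures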; settings: S. cerevisiae cln2 rad14 strain, at 50.0 µM, active compounds read high
Outline: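 Each compound was tested on cln2 rad14 yeast. Inhibition of growth was calculated against vehicle-exposed controls.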

[5] = NCI Yeast Anticancer Drug Screen. Data for the bub3 strain (AID 167); settings: S. cerevisiae bub3 mutant strain, at 50.0 µM, active compounds read high
Outline: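 Part of a panel of yeast mutants defective in DNA damage repair or cell cycle regulation. Each strain is grown with compound, and inhibition is calculated relative to solvent-treated cultures.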

[6] = NCI Yeast Anticancer Drug Screen. Data for the mlh1 rad18 strain (AID 175); settings: S. cerevisiae mlh1 rad18 strain growth inhibition; at 50.0 µM; active compounds read high
Outline: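 Vehicle-treated cultures served as the reference for growth inhibition in a yeast strain carrying DNA damage repair alterations exposed to each compound.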

Measured: growth inhibition

N#C/C(=C\c1ccccc1Br)C(=O)c1ccccc1
inactive: [1] 15.2% | [2] 6.15% | [3] -3.35% | [4] 11.4% | [5] -12.8% | [6] -14.3%

COc1ccc(CSC(=S)Nc2ccc(N=Nc3ccccc3)cc2)cc1
inactive: [1] 33.7% | [2] 11.6% | [3] 24.6% | [4] 25.4% | [5] -7.3% | [6] 1.55%

CCCCC(C(=O)O)C(=O)O
inactive: [1] -15.3% | [2] -13.4% | [3] -21.8% | [4] 1.1% | [5] -2.05% | [6] -18.4%

CC(=O)C(C)CO (configuration not stated)
inactive: [1] 14.2% | [2] -21.1% | [3] 5.5% | [4] 8.55% | [5] 9.2% | [6] 13.7%

O=C1Oc2cc3c(c4cccc1c24)O[C@H](c1ccccc1)[C@@H](c1ccccc1)[C@@H]3c1ccc(Cl)cc1
inactive: [1] -2.95% | [2] 11.2% | [3] -2.4% | [4] -5.15% | [5] 3.3% | [6] 9.3%

CCOCC1c2ccccc2CCN1Cc1c[nH]c2ccccc12 (configuration not stated)
inactive: [1] 9.65% | [2] -21.2% | [3] -2.85% | [4] -5.15% | [5] 0.6% | [6] -4.55%

O=S=NCCCl
inactive: [1] -14.3% | [2] -14.6% | [3] -13.2% | [4] 1.5% | [5] -10.8% | [6] 0.35%

O=S(=O)(c1ccc(Br)cc1)C(F)(F)F
inactive: [1] 11.1% | [2] 10% | [3] 0.1% | [4] 2.6% | [5] 12.7% | [6] 5.15%

Cc1ccccc1C1OC(=O)c2ccccc21 (configuration not stated)
inactive: [1] 17.7% | [2] -8.85% | [3] 4.45% | [4] 4.2% | [5] 15.2% | [6] 27.6%

CCOC(=O)C(NC(=O)NCc1ccc(F)cc1)C(F)(F)F (configuration not stated)
inactive: [1] -46.7% | [2] 2.2% | [3] -31.5% | [4] 19.4% | [5] 51.9% | [6] -43.1%

NC(=S)N/N=C/c1ccco1
inactive: [1] -26.2% | [2] -11.3% | [3] -18.3% | [4] -67.2% | [5] -23.9% | [6] -8.2%

NC(=S)NNC(=O)c1cccs1
inactive: [1] -9.9% | [2] -10.2% | [3] 22.6% | [4] 3.35% | [5] 7.05% | [6] 9.75%

O=S1(=O)COc2ccccc2-c2ncncc21
inactive: [1] 10.2% | [2] -9.85% | [3] -2.35% | [4] 31.2% | [5] -2.6% | [6] -11.8%

O=c1cccc(CCc2ccccc2)[nH]1
inactive: [1] -8.85% | [2] -9.35% | [3] -9.6% | [4] 0.6% | [5] -0.55% | [6] -16.4%

Cc1cc(C(=O)NN)no1
inactive: [1] -4.75% | [2] -4.4% | [3] -3.9% | [4] -10.4% | [5] -7.15% | [6] -8.15%

CCOC(=O)C(=CNc1ccc(S(N)(=O)=O)cc1)C(=O)OCC
inactive: [1] 13.7% | [2] 7.95% | [3] -31.1% | [4] 5.6% | [5] -14% | [6] -26.2%

CNC(=O)C1CCCN1C(=O)C(Cc1cnc[nH]1)NC(=O)C1CCC(=O)N1 (configuration not stated)
inactive: [1] -21.2% | [2] -13.9% | [3] -11.6% | [4] 11.9% | [5] -14.1% | [6] -16.8%

CC(=O)Nc1nc(NC(C)=O)c2nc(CCN(C)c3ccc(C(=O)O)cc3)cnc2n1
inactive: [1] -9.05% | [2] -18.4% | [3] -5.6% | [4] -5.25% | [5] -40.5% | [6] 2.15%

CC1CC(C#N)=C(NC#N)NC1=O (configuration not stated)
inactive: [1] -0.5% | [2] 12.4% | [3] 19.2% | [4] 5.55% | [5] -0.75% | [6] 9.4%

N#Cc1cc2c(n(C3OC(CO)C(O)C(O)C3O)c1=S)CCCCCC2 (configuration not stated)
inactive: [1] 31% | [2] 19.5% | [3] 17.8% | [4] 10.4% | [5] -3.55% | [6] 37.1%

Cc1ccc(N=Nc2ccc(N)cc2C)c(S(N)(=O)=O)c1
inactive: [1] 40.3% | [2] 4.05% | [3] 51.3% | [4] 5.05% | [5] 61.8% | [6] 49%

COc1cc2oc3c(C)c(=O)cc4oc(-c5ccccc5)cc(c2c2c1CCC(c1ccccc1)O2)c43 (configuration not stated)
inactive: [1] -23.6% | [2] -5.9% | [3] -20.1% | [4] 4.35% | [5] -20.2% | [6] -0.7%

CCCCCCCCCCCCCC(=O)Cl
inactive: [1] -52.4% | [2] -4% | [3] -47.2% | [4] -39.9% | [5] -65.5% | [6] -104%

C#CC(C)(O)CCCCCCC (configuration not stated)
inactive: [1] 18.3% | [2] -27.1% | [3] 4% | [4] -22.8% | [5] -12.4% | [6] 5%

N#Cc1nc(Cc2ccccc2)oc1N
inactive: [1] 27.3% | [2] 9.2% | [3] -22% | [4] 18.4% | [5] -26.1% | [6] -22.6%

c1csc(-c2cc(-c3cccs3)c(-c3ccsc3)s2)c1
inactive: [1] -46.8% | [2] -43.4% | [3] -32.2% | [4] -26.2% | [5] -19.5% | [6] -46%

C#CC(O)(CC)CCCC (configuration not stated)
inactive: [1] -8.85% | [2] -13.4% | [3] 10.2% | [4] -18.5% | [5] -10.9% | [6] -4.25%

CC/C(C)=C1/CC(C)(C)N=C1C
inactive: [1] -11.7% | [2] -43.5% | [3] -10% | [4] -20.6% | [5] -12.2% | [6] -22.6%

Cc1cc(=O)[nH]c2cc(O)c(C(=O)O)cc12
inactive: [1] -2.95% | [2] 3.7% | [3] -0.3% | [4] -54.5% | [5] 1.6% | [6] -8.15%

O=C1NC(N2CCCC(CO)C2)=N/C1=C\c1ccc(O)cc1 (configuration not stated)
inactive: [1] 13.1% | [2] 2.05% | [3] -15.3% | [4] 33.4% | [5] -9.6% | [6] -31.6%

CCCCONC(N)=O
inactive: [1] -12.2% | [2] -11.1% | [3] -23.4% | [4] 7.75% | [5] -5.15% | [6] -5.95%

C/C=C1/CN2CCc3c([nH]c4ccccc34)C2CC1C(Cc1c[n+]2c(c3[nH]c4ccccc4c13)CC1C(C(=O)OC)=COC(C)C1C2)C(=O)OC (configuration not stated)
inactive: [1] 13.4% | [2] -25.6% | [3] -21.4% | [4] 17.1% | [5] -22.2% | [6] -12.3%

CN(C)c1nc2nc[nH]c2c(=S)n1C
inactive: [1] 7.45% | [2] 6% | [3] 4.1% | [4] 24.6% | [5] -9.6% | [6] 0.15%

COc1cc(/C=C/Cc2cc3c(cc2O)OCO3)cc(OC)c1OC
inactive: [1] 0.7% | [2] -15.6% | [3] 0.55% | [4] -21.6% | [5] -1.9% | [6] 0.75%

CC1CN(C(=S)Nc2ccccc2)CCN1C(=S)Nc1ccccc1 (configuration not stated)
inactive: [1] -9% | [2] 8.7% | [3] 6.3% | [4] -42.9% | [5] 0.5% | [6] -7.6%

C(=N\c1nccs1)/c1ccc(/C=N/c2nccs2)cc1
inactive: [1] -5.2% | [2] -5.2% | [3] 1.6% | [4] 9% | [5] 12.1% | [6] 7%

O=C1CN(c2ccccc2)C(=O)CN1/N=C/c1ccc(O)c(O)c1
inactive: [1] -35.2% | [2] 8.75% | [3] -3.25% | [4] 12.7% | [5] -2.55% | [6] -11.2%

O=C(O)CCC1CC1C(=O)c1ccccc1 (configuration not stated)
inactive: [1] 15.2% | [2] 5.55% | [3] -3.85% | [4] -37% | [5] -28.6% | [6] 17.9%

NC1(C(=O)NC2(C(=O)O)CCCC2)CCCC1 (H-[Ac5c]-[Ac5c]-OH)
inactive: [1] 8.75% | [2] 2.85% | [3] 0.8% | [4] -6.65% | [5] -42.9% | [6] 40.4%

CCC1(CC)CC(=O)NC1=O
inactive: [1] -4.95% | [2] -11.6% | [3] -40.5% | [4] 1.5% | [5] -26% | [6] -11.1%

CC(=O)c1c(C)cc2cccc(OC3OC(CO)C(O)C(O)C3O)c2c1O (configuration not stated) (tested in a mixture with another compound)
inactive: [1] 9.1% | [2] 8.2% | [3] -18.6% | [4] 0% | [5] -7.25% | [6] -56.3%

c1ccc2c(c1)n1nnnc1c1nnnn21
inactive: [1] 34.6% | [2] -10.4% | [3] 20.1% | [4] 23.7% | [5] 4.85% | [6] 24.4%
